Targets with a hit are over-represented here; the source holds about 7,900 in all. About 0.6% of all pairs of compound and target were hits. A number with no mark means an inactive call.

Sequence of UniProt Q9HCE1 (Q9HCE1 whole entry, looked up): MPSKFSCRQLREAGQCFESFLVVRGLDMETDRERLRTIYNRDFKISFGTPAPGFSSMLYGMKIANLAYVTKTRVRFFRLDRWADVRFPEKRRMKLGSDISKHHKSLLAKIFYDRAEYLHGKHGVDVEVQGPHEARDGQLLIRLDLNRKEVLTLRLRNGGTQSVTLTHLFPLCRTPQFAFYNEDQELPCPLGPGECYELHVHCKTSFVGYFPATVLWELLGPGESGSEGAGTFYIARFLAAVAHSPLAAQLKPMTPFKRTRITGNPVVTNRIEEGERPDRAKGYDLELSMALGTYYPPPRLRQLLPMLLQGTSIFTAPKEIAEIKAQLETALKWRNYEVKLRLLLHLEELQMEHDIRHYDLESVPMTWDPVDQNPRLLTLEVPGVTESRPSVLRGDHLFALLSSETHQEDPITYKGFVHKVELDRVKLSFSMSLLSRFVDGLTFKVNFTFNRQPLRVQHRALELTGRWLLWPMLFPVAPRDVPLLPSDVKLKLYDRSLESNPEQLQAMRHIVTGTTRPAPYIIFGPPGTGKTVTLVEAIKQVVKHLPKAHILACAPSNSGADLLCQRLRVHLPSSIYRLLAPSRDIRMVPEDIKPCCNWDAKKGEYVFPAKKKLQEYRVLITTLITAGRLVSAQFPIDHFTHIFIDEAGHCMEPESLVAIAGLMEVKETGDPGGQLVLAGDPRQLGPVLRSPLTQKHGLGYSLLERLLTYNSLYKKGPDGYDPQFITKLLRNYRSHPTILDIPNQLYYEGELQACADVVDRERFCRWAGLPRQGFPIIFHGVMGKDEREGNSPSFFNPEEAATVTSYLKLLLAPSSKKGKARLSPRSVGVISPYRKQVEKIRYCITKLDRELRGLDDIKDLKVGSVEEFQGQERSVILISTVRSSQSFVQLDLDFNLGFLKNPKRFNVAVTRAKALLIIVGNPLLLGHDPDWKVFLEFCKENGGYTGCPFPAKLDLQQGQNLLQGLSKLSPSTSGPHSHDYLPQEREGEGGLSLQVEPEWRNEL
Sequence of UniProt Q96BN8 (Q96BN8 whole entry, looked up): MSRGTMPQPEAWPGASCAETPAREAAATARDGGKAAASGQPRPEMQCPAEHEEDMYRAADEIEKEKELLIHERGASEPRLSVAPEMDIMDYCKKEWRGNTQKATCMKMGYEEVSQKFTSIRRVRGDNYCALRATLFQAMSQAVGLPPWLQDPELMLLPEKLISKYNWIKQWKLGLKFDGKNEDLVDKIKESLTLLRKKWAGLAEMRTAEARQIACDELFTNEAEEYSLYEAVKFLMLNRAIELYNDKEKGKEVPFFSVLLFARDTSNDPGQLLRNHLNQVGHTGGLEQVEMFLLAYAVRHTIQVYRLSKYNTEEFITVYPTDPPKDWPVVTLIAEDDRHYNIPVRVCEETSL
Sequence of UniProt O00567 (O00567 whole entry, looked up): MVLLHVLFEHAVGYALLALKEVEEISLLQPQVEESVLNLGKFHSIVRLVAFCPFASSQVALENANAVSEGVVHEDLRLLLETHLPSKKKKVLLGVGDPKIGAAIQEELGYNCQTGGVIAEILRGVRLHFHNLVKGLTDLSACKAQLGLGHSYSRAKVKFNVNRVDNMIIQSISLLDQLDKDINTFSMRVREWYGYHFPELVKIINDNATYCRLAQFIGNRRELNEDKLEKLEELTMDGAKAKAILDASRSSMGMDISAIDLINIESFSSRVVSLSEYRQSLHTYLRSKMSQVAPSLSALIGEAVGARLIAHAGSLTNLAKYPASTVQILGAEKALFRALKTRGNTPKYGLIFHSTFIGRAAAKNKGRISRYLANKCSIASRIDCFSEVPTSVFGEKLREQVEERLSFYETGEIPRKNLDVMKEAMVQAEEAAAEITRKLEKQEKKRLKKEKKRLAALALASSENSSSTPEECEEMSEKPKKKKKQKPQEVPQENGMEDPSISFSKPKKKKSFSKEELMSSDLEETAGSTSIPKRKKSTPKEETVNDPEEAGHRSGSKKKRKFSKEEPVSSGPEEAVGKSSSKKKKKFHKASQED
Sequence of UniProt Q9NZT2 (Q9NZT2 whole entry, looked up): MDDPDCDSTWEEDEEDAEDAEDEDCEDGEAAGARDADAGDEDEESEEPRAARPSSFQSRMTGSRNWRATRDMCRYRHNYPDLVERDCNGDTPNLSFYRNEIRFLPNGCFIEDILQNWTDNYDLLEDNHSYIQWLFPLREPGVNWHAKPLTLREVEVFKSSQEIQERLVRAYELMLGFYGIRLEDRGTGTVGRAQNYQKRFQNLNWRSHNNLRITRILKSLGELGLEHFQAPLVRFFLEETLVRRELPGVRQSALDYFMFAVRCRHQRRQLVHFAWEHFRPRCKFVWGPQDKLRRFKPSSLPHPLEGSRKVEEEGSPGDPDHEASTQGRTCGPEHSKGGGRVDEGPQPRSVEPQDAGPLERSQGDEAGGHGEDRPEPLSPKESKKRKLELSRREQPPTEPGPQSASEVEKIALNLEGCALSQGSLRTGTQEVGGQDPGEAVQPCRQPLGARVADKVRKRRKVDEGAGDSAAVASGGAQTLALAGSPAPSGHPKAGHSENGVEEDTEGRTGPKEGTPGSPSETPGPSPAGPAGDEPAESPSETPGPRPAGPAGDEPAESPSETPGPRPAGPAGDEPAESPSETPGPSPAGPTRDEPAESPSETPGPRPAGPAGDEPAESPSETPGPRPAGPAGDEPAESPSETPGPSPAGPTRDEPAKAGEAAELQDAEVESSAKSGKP
Sequence of UniProt O75251 (O75251 whole entry, looked up): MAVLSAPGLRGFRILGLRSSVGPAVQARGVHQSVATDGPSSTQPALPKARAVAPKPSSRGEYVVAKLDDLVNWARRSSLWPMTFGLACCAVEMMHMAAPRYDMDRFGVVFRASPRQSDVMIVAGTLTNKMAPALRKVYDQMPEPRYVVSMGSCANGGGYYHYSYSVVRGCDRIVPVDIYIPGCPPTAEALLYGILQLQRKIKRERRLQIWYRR
Sequence of UniProt Q15003 (Q15003 whole entry, looked up): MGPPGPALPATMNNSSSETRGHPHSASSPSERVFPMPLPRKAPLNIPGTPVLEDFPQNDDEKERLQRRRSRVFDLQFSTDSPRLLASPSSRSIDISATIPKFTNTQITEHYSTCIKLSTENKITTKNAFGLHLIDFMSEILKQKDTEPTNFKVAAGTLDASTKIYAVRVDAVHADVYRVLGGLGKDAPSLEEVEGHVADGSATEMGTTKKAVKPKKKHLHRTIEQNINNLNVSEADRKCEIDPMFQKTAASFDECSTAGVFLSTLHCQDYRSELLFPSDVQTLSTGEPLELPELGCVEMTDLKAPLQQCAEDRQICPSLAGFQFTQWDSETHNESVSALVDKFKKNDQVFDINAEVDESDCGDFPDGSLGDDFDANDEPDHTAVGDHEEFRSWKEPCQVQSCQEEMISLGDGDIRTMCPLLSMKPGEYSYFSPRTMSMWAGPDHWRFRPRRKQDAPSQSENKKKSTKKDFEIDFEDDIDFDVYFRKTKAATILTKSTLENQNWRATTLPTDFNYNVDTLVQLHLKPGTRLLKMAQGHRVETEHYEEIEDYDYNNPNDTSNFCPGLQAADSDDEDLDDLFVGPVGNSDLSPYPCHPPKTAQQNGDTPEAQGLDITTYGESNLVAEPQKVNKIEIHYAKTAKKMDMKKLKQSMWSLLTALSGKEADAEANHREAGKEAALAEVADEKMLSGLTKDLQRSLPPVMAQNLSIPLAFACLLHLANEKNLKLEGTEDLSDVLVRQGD
Sequence of UniProt Q9NXX6 (Q9NXX6 whole entry, looked up): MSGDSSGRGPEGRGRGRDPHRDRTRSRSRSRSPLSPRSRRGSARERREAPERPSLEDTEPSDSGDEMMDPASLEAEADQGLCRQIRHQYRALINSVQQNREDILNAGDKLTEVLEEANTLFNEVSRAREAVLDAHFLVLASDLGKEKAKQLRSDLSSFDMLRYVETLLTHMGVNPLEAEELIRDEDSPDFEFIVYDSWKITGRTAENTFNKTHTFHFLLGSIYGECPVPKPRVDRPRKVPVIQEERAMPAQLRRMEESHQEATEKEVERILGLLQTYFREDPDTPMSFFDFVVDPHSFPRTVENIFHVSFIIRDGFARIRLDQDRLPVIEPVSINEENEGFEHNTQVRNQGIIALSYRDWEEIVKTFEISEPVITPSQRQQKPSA
Sequence of UniProt O60551 (O60551 whole entry, looked up): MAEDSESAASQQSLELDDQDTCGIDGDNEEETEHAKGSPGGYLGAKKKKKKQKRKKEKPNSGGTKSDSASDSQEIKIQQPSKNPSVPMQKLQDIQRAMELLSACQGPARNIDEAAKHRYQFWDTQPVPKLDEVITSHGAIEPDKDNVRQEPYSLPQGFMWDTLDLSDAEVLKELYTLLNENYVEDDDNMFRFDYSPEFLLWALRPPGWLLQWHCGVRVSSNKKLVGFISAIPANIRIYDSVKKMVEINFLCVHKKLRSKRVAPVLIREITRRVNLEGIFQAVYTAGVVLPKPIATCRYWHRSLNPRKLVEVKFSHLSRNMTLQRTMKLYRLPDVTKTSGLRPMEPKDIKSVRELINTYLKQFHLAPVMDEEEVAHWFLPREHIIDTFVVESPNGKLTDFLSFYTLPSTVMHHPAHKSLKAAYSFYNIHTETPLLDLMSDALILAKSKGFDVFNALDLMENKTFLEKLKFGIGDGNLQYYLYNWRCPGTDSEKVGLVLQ
Sequence of UniProt O43809 (O43809 whole entry, looked up): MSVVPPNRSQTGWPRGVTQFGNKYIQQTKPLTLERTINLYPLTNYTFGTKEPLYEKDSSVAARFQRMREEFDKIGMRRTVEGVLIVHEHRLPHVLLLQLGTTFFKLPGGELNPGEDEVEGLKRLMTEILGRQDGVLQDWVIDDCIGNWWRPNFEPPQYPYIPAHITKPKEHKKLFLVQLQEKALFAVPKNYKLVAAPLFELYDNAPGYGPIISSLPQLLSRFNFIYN
Sequence of UniProt Q9H1E3 (Q9H1E3 whole entry, looked up): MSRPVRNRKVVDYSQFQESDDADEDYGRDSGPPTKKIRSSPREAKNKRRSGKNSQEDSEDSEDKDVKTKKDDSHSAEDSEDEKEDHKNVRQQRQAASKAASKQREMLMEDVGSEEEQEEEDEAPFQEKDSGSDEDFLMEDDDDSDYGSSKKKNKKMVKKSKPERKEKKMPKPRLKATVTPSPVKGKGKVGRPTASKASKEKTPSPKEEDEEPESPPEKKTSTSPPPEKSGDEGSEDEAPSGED

Compound in this assay: CCCCN(Cc1ccc(C(=O)NO)cc1)C(=O)Nc1ccccc1 [Nexturastat A]
Nature of the assay: log2 fold change, soluble protein after heating vs DMSO (PISA); higher = thermal stabilisation; K562 cells, 10 uM, 30 min; active = over 0.2 and 3.5 SD of the protein, either way, in both replicates (recomputed). Summed up: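 K562 cells at 2×10^6 cells/mL were given 10 μM compound for 30 min. Aliquots then went through 3 min of heating across 48°C-58°C, were pooled, and were extracted in PBS with 0.5% NP-40 at 4°C, and the supernatant after 21,000xg for 90 min was quantified by TMTpro 16plex LC-MS/MS with channel sums equalised. Thermal stability relative to control samples, from duplicates, is given as log2 fold change.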
On to NUDT21 (UniProt O43809), for which the log2 fold change was 0. On to NUCKS1 (UniProt Q9H1E3), for which the log2 fold change is -0.061. In the case of NUDT1 (UniProt P36639) it was -0.086.

Consider MRPS2 (UniProt Q9Y399), for which the log2 fold change was 0.049. Turning to NDUFA12 (UniProt Q9UI09), the log2 fold change is -0.027.

For OGFR (UniProt Q9NZT2), the log2 fold change is 0.057.

Regarding NIBAN1 (UniProt Q9BZQ8), the log2 fold change was 0.077. As for NSMCE4A (UniProt Q9NXX6), the log2 fold change is 0.037. In the case of MUL1 (UniProt Q969V5), the log2 fold change is -0.022.

As for NDUFS7 (UniProt O75251), the log2 fold change is -0.019. In the case of OTULIN (UniProt Q96BN8), the log2 fold change was -0.17. As for MOV10 (UniProt Q9HCE1), the log2 fold change was 0.221.

As to NCAPH (UniProt Q15003), the log2 fold change was 0.09. Turning to NOP56 (UniProt O00567), the log2 fold change is 0.127.

As for OTUD4 (UniProt Q01804), the log2 fold change is 0.055. In the case of NA, A0A096LPI6 it was -0.093; in that of MSH6 (UniProt P52701), -0.049. With NCAPD2 (UniProt Q15021), the log2 fold change is 0.058. Consider NCOA7 (UniProt Q8NI08), for which the log2 fold change is 0.012. To NDUFA6 (UniProt P56556) belongs -0.067. In the case of NME7 (UniProt Q9Y5B8) it was 0.024. Take NFATC2IP (UniProt Q8NCF5): the log2 fold change is 0.007.

On to MMS19 isoform 8 (UniProt Q96T76), for which the log2 fold change is 0.051.

NMT2 (UniProt O60551): the log2 fold change was -0.037.

For the origin of these results see the supplement of paper PMC10849652.
